Molecules are shown by their SMILES. Where a name gives a salt, the structure may show the parent alone.

The subject of this test is SARS-CoV-2 low-rank motif (SARS-low). Kind of test: normalised indicator fluorescence (fraction of RNA + indicator signal without compound); higher = less displacement of indicator (weaker competition). To be noted: compound concentration: 5 uM; 30 min; indicator: TO-PRO-1 0.1 uM; RNA concentration: 0.1 uM. In short, it runs like this: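 Compounds, each at about 5 uM final from 0.25 μL of 1 mM DMSO stock, were tested in 96-well plates for displacement of TO-PRO-1 or TO-PRO-3 from RNA in 20 mM phosphate pH 7.0, 20 mM NaCl, 80 mM KCl. Fluorescence was recorded after 30 min on an Infinite 200 PRO (excitation 485 or 620 nm). Reported values are averages of two independent experiments, calculated as indicator fluorescence minus the buffer-plus-indicator blank, divided by the RNA-plus-indicator signal without compound.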
With `CCNC(=O)c1noc(-c2cc(Cl)c(O)cc2O)c1-c1ccc(OC)cc1`, the normalised indicator fluorescence was 1.27.

`COc1ccc(O)cc1` [4-Methoxyphenol]: the normalised indicator fluorescence amounted to 1.12. Next, `COc1ccc(-c2nc(-c3cc(C(F)(F)F)cc(C(F)(F)F)c3)n(Cc3ccc(C(N)=O)cc3)c2-c2ccc(OC)cc2)cc1` [Apoptozole]: 1.12; `O=C(/C=C/C=C/c1ccc2c(c1)OCO2)N1CCCCC1` [Piperine]: 1.02; `OC[C@H]1O[C@@H](Oc2ccc(O)cc2)[C@H](O)[C@@H](O)[C@@H]1O` [Arbutin]: 1.1. The value for `CC(=O)Oc1c(C)c(C)c2c(c1C)CCC(C)(CCC[C@H](C)CCC[C@H](C)CCCC(C)C)O2` (some centres not stated) [Vitamin E Acetate] was 1.05; that for `CC(C)(O)[C@@H]1CC[C@](C)([C@H]2[C@@H](O)C[C@@]3(C)[C@@H]4C[C@H](O)[C@H]5C(C)(C)[C@@H](O[C@@H]6OC[C@@H](O)[C@H](O)[C@H]6O[C@@H]6O[C@H](CO)[C@@H](O)[C@H](O)[C@H]6O)CC[C@@]56C[C@@]46CC[C@]23C)O1` [Astragaloside III] was 1.03.

Take `O=CN1CC/C(=C/c2ccc3c(c2)OCO3)C1=O`: the normalised indicator fluorescence was found to be 1.02. The value for `CCCC(C(=O)OCCN(CC)CC)(c1ccccc1)c1ccccc1` [Proadifen hydrochloride] was 1.28; that for `C/C1=C/CC[C@H](C)C(=O)C[C@@H](C(C)C)C(=O)C1` [Curdione] was 1.15; that for `[I-].[K+]` [Potassium iodide] was 1.21. Next, `C[C@H]1[C@H](C)CC[C@]2(C(=O)O[C@@H]3O[C@H](CO[C@@H]4O[C@H](CO)[C@@H](O[C@@H]5O[C@H](C)[C@H](O)[C@@H](O)[C@H]5O)[C@H](O)[C@H]4O)[C@@H](O)[C@H](O)[C@H]3O)CC[C@]3(C)C(=CC[C@@H]4[C@@]5(C)C[C@@H](O)[C@H](O)[C@@](C)(CO)[C@@H]5CC[C@]43C)[C@H]12` [Asiaticoside]: 1.05.

For the origin of these results see the supplement of paper PMC11865577.
